Bioassay records from PubChem BioAssay.
Compounds with a hit are over-represented: about 14% of the library has one in this group of screens.
Giardia FBPA inh: qHTS Assay for Inhibitors of Fructose-1,6-bisphosphate Aldolase from Giardia Lamblia; purified Giardia FBPA; A8B2U2; 290,000 compounds, 0.71% hits; AID 2451, 2010; Potency, µM (doses to about 59.6 µM), actives largely listed as inhibitors; also: nearly all actives have a fitted effect of over 55% in size
Target sequence (A8B2U2 whole entry, looked up): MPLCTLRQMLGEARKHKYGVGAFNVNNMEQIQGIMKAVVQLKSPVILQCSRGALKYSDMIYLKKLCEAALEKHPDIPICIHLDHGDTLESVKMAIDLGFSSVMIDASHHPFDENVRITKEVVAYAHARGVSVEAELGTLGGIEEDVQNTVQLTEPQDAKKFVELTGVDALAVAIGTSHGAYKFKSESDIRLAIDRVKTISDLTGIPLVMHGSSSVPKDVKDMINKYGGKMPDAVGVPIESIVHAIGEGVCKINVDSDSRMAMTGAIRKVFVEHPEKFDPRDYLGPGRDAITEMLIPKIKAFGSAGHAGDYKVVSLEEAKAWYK
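Giardia FBPA (40 nM reagent) was preincubated 10 min at RT with compound (up to 57.5 uM final), then substrate plus GAPDH/TPI/NAD/arsenate coupling system with diaphorase/resazurin was added; resorufin fluorescence (525/598 nm) was read after 20 min.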
NS1 function inh: qHTS Assay for Inhibitors of Influenza NS1 Protein Function; 270,000 compounds, 0.4% hits; Potency, µM (titrated, usually from 46.1 µM); calls by dose curve; also: actives are rising curves; nearly all actives have a fitted effect of over 50% in size
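Growth recovery, yeast-based: influenza A NS1 expressed in S. cerevisiae causes slow growth, and suppressors are detected by OD600. The parent strain without NS1 is used as positive control.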
Shiga toxin inh: A qHTS for Small Molecule Inhibitors of Shiga Toxin | Vero cells, Shiga toxin protein synthesis inhibition reporter | AID 2315, 2010 | inhibition, % at 38.7 µM | 290,000 compounds, 9.2% hits; in the data active = inhibition mostly above about 28%, no sharp cut-off; inactive = mostly below about 43%
LmPK inhibitor: qHTS Assay for Inhibitors of Leishmania Mexicana Pyruvate Kinase (LmPK); Q27686; purified LmPK, Kinase-Glo ATP luminescence, 1 h; Potency, µM (doses to about 57.5 µM), most hits filed as inhibitors; 290,000 compounds, 0.37% hits; AID 1721, 2009
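Kinase-Glo luminescence read after 1 h RT reaction of 0.1 nM LmPK with 0.5 mM PEP and 0.1 mM ADP. Activity scaled between uninhibited and enzyme-free controls.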
Cycloheximide cs: Cycloheximide Counterscreen for Small Molecule Inhibitors of Shiga Toxin; 300,000 compounds, 12% hits; max response, %; AID 2314, 2010; cell reporter, cycloheximide protein synthesis inhibition counterscreen; in the data active = max response mostly above about 13%, no sharp cut-off; inactive = mostly below about 14%; also: read at 38.3 µM for the half of the compounds with a filed dose
A number is an active result; i = inactive; ? = inconclusive; nt = no result given; [ ] = another dose, or the depositor's remark. Unless noted, calls follow the shape of the dose curve; as a rule, active = well fitted curve in the direction sought with a large enough effect; inconclusive = small, poorly fitted or top-dose-only effect, or another doubt; inactive = no such curve, though single readings can be large; an effect the other way counts as inactive or inconclusive.

SMILES	Giardia FBPA inh	NS1 function inh	Shiga toxin inh	LmPK inhibitor	Cycloheximide cs
Cc1ccc(N2C(=O)Cc3ccccc3C2=O)cc1	i	i	i	i	i
CC(C)c1ccc(/C=C2\SC(N3CCCC3)=NC2=O)cc1	i	i	i	i	i
CC(=O)Nc1ccc(/C(C)=N/NS(=O)(=O)c2ccc(C)cc2)cc1	i	i	i	i	i
Cc1noc(NS(=O)(=O)c2ccc(N/C=C\C(=O)c3cccs3)cc2)c1C	i	i	94	i	43
C=CCNC(=O)C(C)Sc1ccc(Cl)cc1 (stereo not given)	i	i	i	i	i
CC(C)(C)C(=O)COC(=O)c1cc2ccccc2cc1O	i	i	i	i	25
CNC(=O)CSc1nc2sccc2c(=O)n1-c1ccccc1	i	i	i	i	i
Cc1cc(O)cc2c1C(=O)/C(=C/c1ccco1)O2	i	i	65.7	i	50.7
O=C(Nc1ccc(Cl)cn1)c1cccc(F)c1	i	i	121	?	32
CCCCCCOc1ccc(CN2CCN(CC)CC2)cc1	i	i	140	i	55
CCCNC(=O)C1CC(=O)N(c2ccc(OCc3ccc(F)cc3)cc2)C1 (stereo not given)	i	i	112.4	i	33.3
CC(=O)NCCC1CCN(C(=O)c2cc(COc3ccc(C)nc3)on2)CC1	i	i	i	i	i
NC(=O)NC(=O)C(Nc1ccc(N2CCCCC2)cc1)c1ccccc1 (stereo not given)	i	i	121	i	51
CNC(=O)c1cc(C(=O)c2ccc(Cl)cc2)c(Br)[nH]1	i	i	i	i	i
CCC1SC(CC)C(=O)N(CC(=O)NCc2ccc(F)cc2)C1=O (stereo not given)	i	nt	i	i[11.5 µM]	i
COc1cccc2c(=O)n(CC(=O)NC3CCCCC3)ccc12	i	i	i	i	9.8
CCn1c(=O)c(C(=O)Nc2ccccc2F)c(O)c2ccccc21	i	i	i	i	9.1
CCc1cc(C(=O)Nc2ccccc2)cs1	i	i	106	i	41
CC1(C)CC(=O)c2c(oc3cc(O)c(O)cc23)C1	3.2µM	i	i	i	i
Cc1ccc(Nc2ncccc2C(N)=O)cc1[N+](=O)[O-]	i	i	50.0	i	39.0
CSc1ccc(C(=O)N2CCC(CCC(=O)NCc3ccc(F)cc3)CC2)cc1	i	i	i	i	i
COC(=O)/C=C/c1ccc(-n2cncn2)cc1	i	nt	i	i	22.7
CSc1ccccc1OCc1cc(C(=O)N2CCN(c3ccccc3)CC2C)no1 (stereo not given)	i	?	99	i	57
COc1ccc2nc(NC(=O)c3ccc4ncsc4c3)sc2c1	i	i	70	i	56
COc1ccc(CNC(=O)C2CCCN2C(=O)NCc2ccccc2)cc1 (stereo not given)	i	i	i	i	i
SMILES	Giardia FBPA inh	NS1 function inh	Shiga toxin inh	LmPK inhibitor	Cycloheximide cs
COc1ccc2c(c1OC)C(=O)OC2Nc1nc(-c2ccc([N+](=O)[O-])cc2)cs1 (stereo not given)	i	i	56.4	i	15.6
COc1ccc(C=C2c3ccccc3C(=O)c3ccccc32)cc1O	i	nt	i	nt	i
Cc1ccc(C(=O)N/N=C\c2ccncc2)s1	nt	i	53	i	40
CCc1ccc(OC(=O)/C=C/c2ccco2)cc1	i	i	30.1	i	32.5
CNC(=S)N/N=C(\C)c1cccc(C(F)(F)F)c1	i	i	i	i	i
Cn1c(=O)c(C(=O)Nc2ccccn2)c(O)c2ccccc21	i	i	44	?	33
NCCC[C@@H](CC(=O)N[C@@H]1CCNC[C@H]1C(=O)N[C@H](CC(=O)N[C@@H](CCC(=O)O)CC(=O)O)Cc1ccccc1)NC(=O)C[C@H](Cc1c[nH]c2ccccc12)NC(=O)[C@@H]1CNCC[C@H]1N	i	nt	nt	nt	nt
Fc1cccc(NCc2ccoc2)c1	i	i	i	i	i
c1ccc(CCc2ccccc2-c2nc(-c3ccccn3)no2)cc1	i	i	i	i	i
COc1ccc(N(CC(=O)N2CCN(c3ccccc3F)CC2)S(=O)(=O)c2ccc(C)cc2)cc1	i	i	i	i	i
COc1cc(OC)c2c(-c3cccc(-c4ccc(OC(F)(F)F)cc4)c3)cc(=O)oc2c1	i	nt	i	nt	i
COc1nc(-c2ccccc2)ccc1-c1noc(-c2ccco2)n1	i	i	70.5	i	33.6
